This is a sample that favours compounds with a hit; in the whole collection about 2.3% have one here.
Mcl1-Noxa inh – Mcl-1/Noxa binding inhibitors, primary screen, biochemical, TR-FRET, 1536-well. Induced myeloid leukemia cell differentiation protein Mcl-1 (Homo sapiens), Q07820. TR-FRET Mcl-1/Noxa peptide binding, 2 h. inhibition, % at 21.7 µM. 220,000 tested, 1.5% active. AID 1022, 2008;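 active = compounds that cut the protein-peptide binding signal by more than 50% relative to plate controls in a single-dose test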;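 also: His-tagged Mcl-1 with rhodamine Noxa BH3 peptide and terbium anti-His antibody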
Target sequence (Q07820 whole entry, looked up): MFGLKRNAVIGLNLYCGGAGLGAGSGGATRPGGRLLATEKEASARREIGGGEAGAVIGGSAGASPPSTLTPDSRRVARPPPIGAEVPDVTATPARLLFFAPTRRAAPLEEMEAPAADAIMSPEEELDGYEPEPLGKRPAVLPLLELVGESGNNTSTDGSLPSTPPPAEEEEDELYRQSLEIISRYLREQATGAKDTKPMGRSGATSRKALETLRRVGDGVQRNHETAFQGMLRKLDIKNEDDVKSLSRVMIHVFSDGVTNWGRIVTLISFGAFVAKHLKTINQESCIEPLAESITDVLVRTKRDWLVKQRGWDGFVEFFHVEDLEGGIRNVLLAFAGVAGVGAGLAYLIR
GLD-1 TGE inh – GLD-1/TGE RNA complex disruptors, primary screen, biochemical, fluorescence polarization | Female germline-specific tumor suppressor gld-1 (Caenorhabditis elegans), Q17339 | purified GLD-1 + fluorescein TGE RNA | inhibition, % at 5.96 µM | 320,000 tested, 0.44% active;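 active = percent inhibition above a per-plate cutoff, the plate mean of test compounds plus 3 SD, cut at about 30% in these data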
Bcl-xL primary – inhibitors of human Bcl-xL, primary screen, biochemical, fluorescence polarization, HTS; inhibition, % at 10.9 µM; GST-Bcl-xL / FITC-Bim BH3 peptide fluorescence polarization; 320,000 tested, 0.7% active; AID 2129, 2009;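 active = inhibition above the mean of all tested compounds plus 3 SD, cutoff set per campaign, cut at about 30% in these data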;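 also: inhibitors lower millipolarization by displacing the labeled peptide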
Mcl-1 Bim block – inhibitors of Bim peptide binding to Mcl-1, primary screen, biochemical, bead-based flow cytometry, multiplex | 190,000 tested, 0.1% active | AID 1009, 2008 | Bim peptide-Mcl-1 binding | inhibition, % at 10 µM; in the data active = inhibition above about 40%
Mcl1 Bid PPI – Mcl-1/Bid binding inhibitors, primary screen, biochemical, TR-FRET, 1536-well; TR-FRET Mcl-1/Bid-Dy647 peptide binding; inhibition, % at 21.7 µM; Induced myeloid leukemia cell differentiation protein Mcl-1 (Homo sapiens), Q07820; 220,000 tested, 0.97% active;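 active = compounds that cut the binding signal by more than half at the single screening dose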;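 also: His-tagged Mcl-1 with europium anti-His antibody binding Bid BH3 peptide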
MCL1-BIM inh – inhibitors of MCL1 binding to BIM-BH3, primary screen, biochemical, fluorescence polarization; AID 2057, 2009; 320,000 tested, 0.68% active; inhibition, % at 10.9 µM; GST-MCL1 / FITC-Bim-BH3 fluorescence polarization; Induced myeloid leukemia cell differentiation protein Mcl-1 (Homo sapiens), Q07820;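 active = inhibition above the mean inhibition of all tested compounds plus 3 SD, set per campaign, cut at about 40% in these data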;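 also: higher means more loss of mP so more displacement of Bim peptide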
Numbers stand for hits; 0 = inactive; - = not tested or not shown.

SMILES	Mcl1-Noxa inh	GLD-1 TGE inh	Bcl-xL primary	Mcl-1 Bim block	Mcl1 Bid PPI	MCL1-BIM inh
Cc1cc(/C=N/NC(=O)COc2cccc3cccnc23)c(C)n1-c1ccc(O)cc1	72	0	0	0	0	0
Cc1cc(F)ccc1S(=O)(=O)Nc1ccc(C(=O)N2CCCCC2)cc1	-	0	-	-	-	-
Cc1cc(-c2ccc(C)c(S(=O)(=O)NCCc3ccc(S(N)(=O)=O)cc3)c2)on1	-	0	0	-	-	0
CCOc1cc(/C=C(/C#N)c2ccc(F)cc2)ccc1OCc1ccc(C(=O)O)o1	0	0	0	0	0	0
CCOc1cc(/C=C(/C#N)c2nc3ccccc3[nH]2)ccc1OCc1ccc(C(=O)O)o1	51.5	0	0	0	0	0
CCOC(=O)C1=C(C)NC2=C(C(=O)CC(C)(C)C2)C1c1ccc2c(c1)CCCN2C (stereo unspecified)	94	0	0	0	0	0
CCOc1ccc(N=c2scc(-c3ccccc3)n2CCO)cc1	0	0	0	0	0	0
C=CCn1c(O)c(C2=c3ccccc3=NC2=O)sc1=Nc1ccc(O)cc1	52	0	0	-	0	0
O=S(=O)(Nc1ccc(N2CCCCC2)cc1)c1ccc(F)c(F)c1	51	0	0	0	0	0
Cc1ccc(OCCCC(=O)Nc2ccccc2C(F)(F)F)cc1	73.6	0	0	0	0	0
O=C(Nc1nccs1)c1cc(-c2ccco2)nc2ccccc12	81	0	0	0	0	0
COc1cc(CNCc2ccc(SC)cc2)cc(OC)c1	0	0	0	0	51	0
CCN1CCN(C(=O)c2ccc(CS(=O)(=O)Cc3ccccc3C)o2)CC1	-	0	0	-	-	0
O=C(CN1C(=O)NC2(CCCC2)C1=O)Nc1nc(-c2ccccc2)cs1	-	0	0	-	-	0
CCCn1nc(C(=O)N(C)CC(=O)Nc2ccc(OCC)c(OCC)c2)c2ccccc2c1=O	-	0	0	-	-	0
CCCn1c(=O)[nH]c(=O)c2c1nc(-c1cc([N+](=O)[O-])ccc1Cl)n2CCOC	-	0	0	-	-	0
CCC(=O)Nc1ccc(C(=O)Cn2ncc(Cl)c(Cl)c2=O)cc1	0	0	0	-	0	0
O=C(NCc1cccnc1)/C(=C/c1ccc(-c2ccc(Cl)cc2)o1)S(=O)(=O)c1ccccc1	0	0	0	0	0	0
CCSc1nc2ccccc2n1C(=O)/C=C\c1ccc(OC)c(OC)c1	62.0	0	0	0	0	0
COc1ccc(N(CC(=O)NCCSc2ccccc2)S(=O)(=O)c2ccccc2)c(OC)c1	-	0	-	-	-	-
CCOC(=O)N1CC=C2C(C#N)=C(N)C(C#N)(C#N)[C@H](c3ccccc3OCC)[C@H]2C1	0	0	0	0	0	0
CN(C)C(=O)N1CCC(C(=O)NC2CCCCCCC2)CC1	0	0	0	67	0	0
CCOC(=O)c1nnn(-c2nonc2N)c1CS(=O)(=O)c1ccccc1	0	0	0	0	55	0
C[C@H](CO)N1C[C@H](C)[C@@H](CN(C)Cc2ccc3c(c2)OCO3)Oc2ccc(NC(=O)Cn3cnnn3)cc2C1=O	-	0	-	-	-	-
COC(=O)c1cc(NC(=O)COC(=O)C2CCC2)cc(C(=O)OC)c1	-	0	0	-	-	0
SMILES	Mcl1-Noxa inh	GLD-1 TGE inh	Bcl-xL primary	Mcl-1 Bim block	Mcl1 Bid PPI	MCL1-BIM inh
O=C(CC1SC(=O)NC1=O)Oc1ccc(/C=N/NC(=O)c2ccccc2O)cc1 (stereo unspecified)	0	0	0	-	0	0
CN(C)/C=C/C(=O)c1ccc(C(F)(F)F)cc1F	0	0	0	100.0	0	0
c1ccc(-c2cn3nc(-c4ccccc4)cnc3n2)cc1	0	0	0	0	0	0
CSCC(C)N1CCC(n2nccc2NC(=O)c2ccccc2C)CC1 (stereo unspecified)	-	0	37.8	-	-	0
O=C(COC(=O)c1cc2ccccc2o1)NCc1ccco1	-	0	0	-	-	0
Cc1c(CC(=O)NCC(C)C)c(=O)oc2cc3c(cc12)CCC(C)(C)O3	-	0	0	-	-	0

Assay outcomes deposited in PubChem BioAssay by several laboratories.
